Laboratory results from PubChem BioAssay AID1159580 (chemical genetic matrix, 2015).
About 2,000 (36%) of roughly 5,500 compounds were called active. About 18% were inconclusive and are not listed. Rule as the data show it: active = normalized growth mostly below about 0.91 (no sharp cut-off); inconclusive = no clear call, values can overlap the other calls; inactive = mostly above about 0.92. Some of the results follow.

Test: chemical genetic growth profiling, strain panel (AID 1159580);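 also: tested at 20 µM; growth read once vehicle control cultures reached saturation at 30 °C; 1 = growth at the plate median or of vehicle wells; lower values mean less growth of the strain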
Conditions: S. cerevisiae deletion strains, growth OD

Measured: normalized growth

FC(F)(F)c1ccccc1-n1ccnc1
inactive: locus YAL021C, strain ccr4, active compounds read low 0.971 | locus YAL026C, strain drs2, active compounds read low 1.02 | locus YAL030W, strain snc1, active compounds read low 1.01 | locus YAL040C, strain CLN3, active compounds read low 1.01 | locus YBL061C, strain skt5, active compounds read low 1.01 | locus YBR009C, strain hhf1, active compounds read low 1.08 | locus YBR023C, strain chs3, active compounds read low 1 | locus YBR171W, strain sec66, active compounds read low 0.966 | locus YBR231C, strain swc5, active compounds read low 1 | locus YBR279W, strain paf1, active compounds read low 1 | locus YCL011C, strain gbp2, active compounds read low 0.998 | locus YCL016C, strain dcc1, active compounds read low 1.01 | locus YCL061C, strain MRC1 (second series), active compounds read low 1 | locus YCL061C, strain MRC1, active compounds read low 1 | locus YCL069W, strain vba3, active compounds read low 0.999 | locus YCR088W, strain abp1, active compounds read low 0.986 | locus YDL005C, strain med2, active compounds read low 0.992 | locus YDL040C, strain nat1, active compounds read low 1 | locus YDR001C, strain nth1, active compounds read low 0.988 | locus YDR069C, strain doa4, active compounds read low 0.999 | locus YDR137W, strain rgp1, active compounds read low 0.949 | locus YDR159W, strain sac3, active compounds read low 1.04 | locus YDR195W, strain ref2 1.03 | locus YDR297W, strain sur2, active compounds read low 0.995 | locus YDR334W, strain swr1, active compounds read low 0.963 | locus YDR335W, strain msn5, active compounds read low 0.988 | locus YDR363W, strain ESC2, active compounds read low 1.02 | locus YDR392W, strain spt3, active compounds read low 0.993 | locus YEL003W, strain gim4, active compounds read low 0.987 | locus YEL037C, strain rad23, active compounds read low 1 | locus YEL061C, strain CIN8 (second series), active compounds read low 0.995 | locus YER002W, strain NOP16, active compounds read low 0.991 | locus YER015W, strain faa2, active compounds read low 1 | locus YER016W, strain bim1, active compounds read low 1.01 | locus YER111C, strain swi4, active compounds read low 0.999 | locus YER155C, strain BEM2 (second series), active compounds read low 1.04 | locus YFR010W, strain ubp6, active compounds read low 1 | locus YGL167C, strain pmr1, active compounds read low 1.01 | locus YGL173C, strain kem1, active compounds read low 1.01 | locus YGL227W, strain vid30, active compounds read low 1.02 | locus YGL240W, strain doc1, active compounds read low 1.06 | locus YGL253W, strain hxk2, active compounds read low 1 | locus YHR013C, strain ard1, active compounds read low 0.998 | locus YHR027C, strain rpn1, active compounds read low 0.99 | locus YHR030C, strain SLT2, active compounds read low 0.993 | locus YHR079C, strain IRE1, active compounds read low 1.01 | locus YHR142W, strain chs7, active compounds read low 0.935 | locus YJL092W, strain hpr5, active compounds read low 0.975 | locus YJL095W, strain BCK1 (second series), active compounds read low 0.994 | locus YJL095W, strain BCK1, active compounds read low 1 | locus YJL115W, strain asf1, active compounds read low 0.983 | locus YJL129C, strain trk1, active compounds read low 0.974 | locus YJL154C, strain vps35, active compounds read low 1 | locus YJL164C, strain tpk1, active compounds read low 0.978 | locus YJL166W, strain qcr8, active compounds read low 1.01 | locus YJL187C, strain SWE1, active compounds read low 1 | locus YJR066W, strain TOR1, active compounds read low 0.936 | locus YKL160W, strain elf1, active compounds read low 0.971 | locus YKR026C, strain gcn3, active compounds read low 0.993 | locus YKR091W, strain srl3, active compounds read low 1 | locus YLL001W, strain dnm1, active compounds read low 1 | locus YLL026W, active compounds read low 1 | locus YLL041C, strain sdh2, active compounds read low 0.994 | locus YLR027C, strain aat2, active compounds read low 0.99 | locus YLR113W, strain HOG1, active compounds read low 1.05 | locus YLR221C, strain rsa3, active compounds read low 0.985 | locus YLR258W, strain gsy2, active compounds read low 1.03 | locus YLR262C, strain YPT6 (second series), active compounds read low 0.923 | locus YLR320W, strain mms22, active compounds read low 1 | locus YLR342W, strain FKS1, active compounds read low 1 | locus YLR357W, strain rsc2, active compounds read low 1.02 | locus YLR370C, strain arc18, active compounds read low 1 | locus YLR384C, strain iki3, active compounds read low 0.995 | locus YML120C, strain ndi1, active compounds read low 0.979 | locus YMR058W, strain fet3, active compounds read low 0.98 | locus YMR125W, strain sto1, active compounds read low 1.02 | locus YMR129W, active compounds read low 0.992 | locus YMR205C, strain PFK2, active compounds read low 1.09 | locus YMR231W, strain pep5, active compounds read low 1.02 | locus YMR307W, strain GAS1, active compounds read low 1.02 | locus YNL071W, strain lat1, active compounds read low 0.992 | locus YNL175C, strain NOP13, active compounds read low 0.976 | locus YNL183C, strain NPR1, active compounds read low 0.925 | locus YNL197C, strain WHI3, active compounds read low 0.977 | locus YNL209W, strain ssb2, active compounds read low 1 | locus YNL224C, strain SQS1, active compounds read low 0.995 | locus YNL248C, strain rpa49, active compounds read low 0.936 | locus YNL322C, strain KRE1 (second series), active compounds read low 1.01 | locus YNL322C, strain KRE1, active compounds read low 0.996 | locus YNR049C, strain mso1, active compounds read low 0.995 | locus YOR001W, strain rrp6, active compounds read low 0.949 | locus YOR070C, strain gyp1, active compounds read low 1 | locus YOR080W, strain dia2, active compounds read low 1 | locus YOR083W, strain WHI5 (second series), active compounds read low 0.948 | locus YOR083W, strain WHI5, active compounds read low 0.944 | locus YOR106W, strain vam3, active compounds read low 0.951 | locus YOR231W, strain MKK1, active compounds read low 0.981 | locus YOR265W, strain rbl2, active compounds read low 0.991 | locus YOR270C, strain vph1, active compounds read low 0.946 | locus YOR290C, strain snf2, active compounds read low 0.939 | locus YPL051W, strain arl3, active compounds read low 0.98 | locus YPL078C, strain atp4, active compounds read low 0.931 | locus YPL106C, strain sse1, active compounds read low 1.02 | locus YPL240C, strain hsp82, active compounds read low 0.975 | locus YPL241C, strain CIN2, active compounds read low 0.998 | locus YPL256C, strain CLN2, active compounds read low 1.03
